# Hits are enriched below; roughly 19% of the tested compounds scored in any of these assays.
# HT1080 IDH1KD tx: qHTS for induction of synthetic lethality in tumor cells producing 2HG: qHTS for the HT-1080-IDH1KD cell line; HT-1080 IDH1 knockdown viability, ATP luminescence, 48 h; Potency, µM (titrated, usually from 46.1 µM), for the others: top-dose activity, negative = toxicity, actives largely listed as cytotoxic; 360,000 tested, 2% active; AID 686971, 2013;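 also: potency is read from the fitted curve at half-maximal effect; 0% = DMSO wells and -100% = cell-free medium wells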
#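 Knockdown cells (IDH1KD HT-1080) received compounds 2 h after plating at 750 cells/well and were kept 48 h at 37 °C in 5% FBS RPMI. A CellTiter-Glo luminescence read gave % activity for curve fitting.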
# HT1080-NT tox: qHTS for induction of synthetic lethality in tumor cells producing 2HG: qHTS for the HT-1080-NT fibrosarcoma cell line. HT-1080-NT fibrosarcoma viability, CellTiter-Glo ATP luminescence, 48 h. Potency, µM (series often up to 46.1 µM), inactives show at the highest dose activity, negative = less viability, actives largely listed as cytotoxic. 360,000 tested, 1.6% active. AID 686970, 2013;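 also: NT is the 2HG producing partner of a matched IDH1 knockdown line; potency is read from the fitted curve at half-maximal effect; 0% = DMSO-treated cells and -100% = media-only wells without cells; nearly all actives have a fitted effect of over 55% in size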
#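 Fibrosarcoma NT cells, 750 per well in 5% FBS RPMI, were exposed to compound for 48 hours. Viability: CellTiter-Glo luminescence.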
# TDP1 cell CPT: qHTS for Inhibitors of human tyrosyl-DNA phosphodiesterase 1 (TDP1): qHTS in cells in presence of CPT; chicken DT40 Tdp1-/-;hTDP1 cells + 20 nM CPT, ATP luminescence, 48 h; Potency, µM (top dose mostly 46.2 µM), for inactives: top-dose activity change, negative = growth inhibition, hits mostly inhibitors; 420,000 tested, 12% active; AID 686979, 2013; also: potency is read from the fitted curve at half-maximal effect; nearly all actives have a fitted effect of over 55% in size
#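 Chicken DT40 Tdp1-/- cells stably complemented with human TDP1 were seeded at 400 cells/well in medium containing 20 nM camptothecin, exposed to pin-transferred compounds, and grown at 37 °C for at least 48 hr. Viability was read as ATP luminescence.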
# TDP1 cell noCPT: qHTS for Inhibitors of human tyrosyl-DNA phosphodiesterase 1 (TDP1): qHTS in cells in absence of CPT; DT40 Tdp1-/- hTDP1 cells, no CPT, ATP luminescence, 48 h; Potency, µM (titrated, usually from 46.2 µM), for inactives: at the highest dose activity change, negative = growth inhibition, actives largely listed as inhibitors; 420,000 tested, 15% active; AID 686978, 2013; also: potency is read from the fitted curve at half-maximal effect; nearly all actives have a fitted effect of over 55% in size
#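 Stably hTDP1-transfected Tdp1-null chicken DT40 cells were treated with library compounds minus camptothecin and grown for at least 48 hr at 37 °C, after which cellular ATP was quantified by luminescence.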
# ELG1 repair inh: qHTS screen for small molecules that inhibit ELG1-dependent DNA repair in human embryonic kidney (HEK293T) cells expressing luciferase-tagged ELG1; Potency, µM (highest dose often 46.1 µM), for inactives: at the highest dose activity change, negative = inhibition, actives largely listed as inhibitors; HEK293T ELG1-luciferase reporter, luminescence, 16 h; DNA damage induced by 5-fluorouridine; 330,000 tested, 2.3% active; also: potency is read from the fitted curve at half-maximal effect; nearly all actives have a fitted effect of over 55% in size
#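 Overnight (16 hr) co-exposure of 2,000 cells/well to 5-fluorouridine and compound at 37 °C preceded detection. Luciferase was quantified via ONE-Glo luminescence; loss of signal denotes inhibition.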
# IL1B secr inh: qHTS for Inhibitors of Inflammasome Signaling: IL-1-beta AlphaLISA Primary Screen; 360,000 tested, 4.7% active; activity change, % at 57.5 µM; THP-1 LPS/ATP IL-1B secretion, AlphaLISA, 16 h; hits give low values; in the data active = activity change below about -50%; inconclusive = mostly about -30% to -49%
#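 Secreted IL-1B measured by AlphaLISA bead assay after 16 h compound exposure of THP-1 cells; compounds (final up to 57.5 uM) added 1 h before LPS (250 ng/mL) and ATP (1.25 mM) stimulation; lower signal means less secretion.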
# Active calls of the source: *; ? = inconclusive; nt = no result given. Unless noted, calls follow the shape of the dose curve; as a rule, active = well fitted curve in the direction sought with a large enough effect; inconclusive = small, poorly fitted or top-dose-only effect, or another doubt; inactive = no such curve, though single readings can be large; an effect the other way counts as inactive or inconclusive. Unless noted, % is scaled to controls: 0 for no effect and ±100 for the full control effect.
SMILES,HT1080 IDH1KD tx,HT1080-NT tox,TDP1 cell CPT,TDP1 cell noCPT,ELG1 repair inh,IL1B secr inh
CCOc1ccc(S(=O)(=O)c2c(C(=O)c3ccc(CC)cc3)cnc3ccc(C)cc23)cc1,nt,nt,?,23µM*,nt,nt
CCCNC(=S)N1CCC(C(=O)c2ccc3c(c2)OCCO3)CC1,-2%,-3%,?,?,?,-23
Cc1nn(C)c(Cl)c1NC(=O)OCc1ccc(Cl)cc1Cl,-26%,-2%,15µM*,13µM*,-12%,-4
COc1cc(=O)oc(-c2ccccc2)c1C(C)=O,4%,0%,19%,-2%,nt,-11
Cc1c(Cl)ccc2c(C(O)CBr)cc(-c3ccccc3)nc12 (stereo not given),?,?,?,16µM*,nt,-86*
COc1ccc(-c2nn(-c3ccccc3)cc2C2NC(=O)NC(C)=C2C(=O)OC(C)C)cc1OC (stereo not given),nt,nt,-3%,2%,nt,nt
CC(C)(CN1CCN(C(c2ccccc2)c2ccccc2)CC1)NS(=O)(=O)c1ccccc1,-18%,-5%,23µM*,16µM*,-28%,13
COc1ccc(CCNC(=O)c2cc(-c3ccc(C)c(C)c3O)n[nH]2)cc1OC,?,-27%,21µM*,16µM*,?,?
COc1ccc2[nH]cc(CCNC(=O)c3ccc4ccccc4n3)c2c1,?,-22%,?,?,?,-3
CCc1ccc(NC(=O)c2cc3c(C)nc4ccccc4c3o2)cc1,?,-9%,18µM*,16µM*,?,-139*
COc1ccc(NC(=O)CCc2nc(-c3ccccc3F)no2)cc1,-18%,-6%,?,2.6µM*,-16%,6
COc1ccc2oc(C(=O)OCC(=O)N3CC(C)CC(C)C3)c(C)c2c1 (stereo not given),-4%,6%,?,?,-2%,-27
Cn1c(SCC(=O)NC2CCCC2)nnc1-c1ccco1,10%,0%,18%,-2%,18%,-3
O=C(CCN1CCCCO1)N1CCCC(Nc2cccc(F)c2)C1 (stereo not given),13%,14%,-4%,2%,-9%,25
COc1ccccc1NC(=O)CSc1nc2c(oc3ccccc32)c(=O)n1-c1ccccc1F,nt,nt,13µM*,9.2µM*,nt,nt
Cc1ccc(N2C(=O)c3cccc4c(N)ccc(c34)C2=O)c2cccnc12,0.0073µM*,0.021µM*,0.0082µM*,0.021µM*,?,150
CCn1c(C(=O)NCc2cccc(Br)c2)cc2oc3ccccc3c21,nt,nt,?,15µM*,nt,nt
CCN1C(=NCC2CC2)N[C@@H](c2cccc(C(F)(F)F)c2)C(C(=O)OC)=C1C,-8%,-10%,?,10µM*,-20%,nt
COc1ccc(CCn2c(NN=C(C)C)nc3c2c(=O)[nH]c(=O)n3C)cc1,2%,-7%,?,?,?,-18
COc1ccccc1-c1noc(CCC(=O)Nc2cccc(C)c2)n1,-8%,-3%,?,?,-1%,-7
CC1(C(=O)Nc2ccc3nc[nH]c3c2)CCN1C(=O)C/C=C/c1ccccc1 (stereo not given),10%,1%,?,?,nt,-21
CCOc1ccc(NC(=O)c2ccc3c(=O)n(-c4ccc(OC)cc4OC)c(=S)[nH]c3c2)cc1,nt,nt,nt,nt,8.2µM*,nt
COc1ccc(NC(=O)Cn2c(=O)oc3cc(S(=O)(=O)N4CCCCCC4)ccc32)cc1OC,nt,nt,16µM*,13µM*,nt,nt
NS(=O)(=O)c1ccc(NC(=O)COc2cccc3ccccc23)cc1,1%,-1%,-23%,?,2%,-8
